USP8 inh = blocks human USP8 ubiquitin-rhodamine cleavage; P40818; purified USP8, Ub-rhodamine cleavage fluorescence, 30 min; inhibition, % at 20 µM; actives 4.2% (n = 47,000); AID 1645853
UCHL1 inh = blocks human UCHL1 ubiquitin-rhodamine cleavage. purified UCHL1, Ub-rhodamine cleavage fluorescence. actives 0.2% (n = 47,000). P09936. inhibition, % at 20 µM
Target sequence (P09936 whole entry, looked up): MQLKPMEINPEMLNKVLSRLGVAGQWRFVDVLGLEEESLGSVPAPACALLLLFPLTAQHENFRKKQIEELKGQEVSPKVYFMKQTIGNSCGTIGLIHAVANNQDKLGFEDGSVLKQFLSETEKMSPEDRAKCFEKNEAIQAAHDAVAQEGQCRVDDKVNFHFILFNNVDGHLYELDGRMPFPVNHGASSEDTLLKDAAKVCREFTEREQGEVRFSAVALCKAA
USP10 inh = blocks human USP10 ubiquitin-rhodamine cleavage. Q14694. purified USP10, Ub-rhodamine fluorescence, 60 min. inhibition, % at 20 µM. actives 1.1% (n = 47,000). AID 1645856
USP7 inh = blocks human USP7 ubiquitin-rhodamine cleavage | Q93009 | purified USP7, Ub-rhodamine cleavage fluorescence | inhibition, % at 20 µM | actives 0.3% (n = 47,000)
Numbers without * were called inactive; . = no result shown. Only some compounds are listed: those with a hit (about 4.6% of all), similar ones and a draw of the others. No stated cut-off is given here; in the data, active means inhibition above about 30%; inactive means the rest.

SMILES	USP8 inh	UCHL1 inh	USP10 inh	USP7 inh
c1ccc2oc(CN3CC[C@H](c4nnc(-c5ccncc5)o4)C3)cc2c1	34*	-2	-6	-10
O=C(O)c1ccccc1Cc1nc2scc(-c3ccccc3)c2c(=O)[nH]1	31*	5	11	-2
Cc1cccc(NC(=O)CSc2nnc(CNc3ccc(Cl)cc3)n2C)c1C	44*	0	-1	-72
Cc1[nH]nc(NC(=O)C2COc3ccccc3O2)c1-c1ccccc1 (configuration not stated)	47*	32*	26	-141
Cc1sc(NC(=O)CN2CCc3ccccc3C2)nc1-c1ccc2c(c1)CCN2C(=O)c1cccc(F)c1	51*	-11	-7	-43
Cc1cccc(NC(=O)CSc2nnc(NC(=O)c3ccc4ccccc4c3)s2)c1	5	-1	44*	13
CCn1cc(-c2nc(C)c(C(=O)N3CCCCCC3)s2)c2cccnc21	2	-1	-1	-3
CC(C)CCN1C[C@H]2CCN(C(=O)NC3CCCC3)CC[C@H]2S1(=O)=O	-7	-3	0	-3
CN1CCc2c(sc3c2c(NCc2cccnc2)nc2nnnn23)C1	39*	-23	-3	-13
O=C(Nc1ccccc1-c1nc2ccccc2[nH]1)c1sc2ccccc2c1Cl	59*	3	33*	32*
CN1[C@@H](CCC(=O)N2CCN(c3ccccn3)CC2)CNC(=O)[C@H]2NCC[C@H]21	9	-2	0	5
O=C(NCc1ccc2c(c1)OCO2)c1[nH]nc2c1CCc1ccccc1-2	41*	2	6	0
Cc1ccc2c(CNCCC3=CCCCC3)c(C(=O)O)n(C)c2c1	-8	0	72*	1
N#Cc1ccc(OCC(=O)N2CCCC2c2ccc3c(c2)OCCCO3)cc1 (configuration not stated)	-2	2	-2	-4
Cc1nc(C2CCCCN2)nc2c1CCC(=O)N2CCc1ccccc1 (configuration not stated)	-1	0	0	1
Fc1ccc(-c2cn3c4ccccc4n(Cc4ccc(Cl)cc4)c3n2)cc1	62*	0	-4	-53
O=C(NCc1ccc(Cl)cc1)C1CCc2nc(N3CCOCC3)ncc2C1 (configuration not stated)	4	2	0	-10
Cc1ccc(NC(=O)Cc2nnc3ccc(-c4nc(C)no4)cn23)c(C)c1	-134	-3	3	-1
O=C1c2ccccc2C2(CCCC2)C(=O)N1Cc1ccccc1	49*	3	8	-59
CC(NC(=O)c1c(O)c2cnn(Cc3ccccc3)c2[nH]c1=O)c1ccccc1 (configuration not stated)	86*	3	14	4
CC1CCN(c2nc3ccccc3nc2SCC(=O)NCCc2ccc(Cl)cc2)CC1	8	2	-11	4
Cc1ccc(CNC(=O)Cn2c(-c3ccc(F)cc3)nc(C)cc2=O)cc1	-4	0	0	10
Cc1nc2cc(-c3noc(-c4nn(C)c5ccccc45)n3)ccc2o1	-2	3	-7	11
Cc1ccc(S(=O)(=O)c2nnn3c2nc(NCc2ccco2)c2sccc23)cc1	32*	-2	1	0
CSc1ccccc1NC(=O)c1nnn2cc(C)[nH]c(=O)c12	-198	1	-1	0
SMILES	USP8 inh	UCHL1 inh	USP10 inh	USP7 inh
CN1C(=O)c2cc(NC(=O)c3ccccc3)ccc2Oc2ccccc21	6	5	4	0
O=C1N[C@@H]2CCN(C(=O)CN3CSCC3=O)C[C@@H]2CCCCCOc2ccccc21	13	2	-3	7
Cc1ccccc1-c1noc(-c2cn(Cc3ccc(NC(=O)Cc4ccccc4)cc3)cn2)n1	37*	0	15	-2
O=C(COc1ncnc2ccccc12)Nc1ccc2c(c1)OC1(CCCC1)O2	58*	8	10	-4
O=C(Nc1cccc(Cl)c1)c1cc(-c2cccnc2)n[nH]1	83*	5	47*	8
Cc1ccc(CN2CC[C@@H]3[C@H]2C(=O)NC[C@H](CCC(=O)N2CCOCC2)N3C)cc1	12	3	-1	2
c1ccc2c(c1)CCN(Cc1nc(-c3ccc(N4CCOCC4)nc3)no1)C2	36*	3	-6	0
Cc1nc(-c2cccc(S(=O)(=O)NC3CCCc4ccccc43)c2)no1 (configuration not stated)	47*	7	0	7
COc1ccc(C2CCNc3ccccc3N2)cc1 (configuration not stated)	37*	-7	-5	-5
O=C(c1cncnc1)N1CCCC(c2ncc(Cc3ccc(F)cc3)o2)C1 (configuration not stated)	-3	-2	-1	-5
O=C(CN1CCN(c2ccc(F)cc2)CC1)N1c2ccccc2CCc2ccccc21	-10	2	1	-47
CCOC(=O)CSc1nc2nccnc2c(=O)n1Cc1ccccc1Cl	-41	2	-2	1
COc1cc2ccccc2cc1C(=O)Nc1ccccc1-c1nc2ccccc2[nH]1	10	8	6	11
Cn1c(=O)c(C(=O)Nc2cccc(F)c2)c(O)c2ccccc21	0	0	0	0
O=C(COc1cc([N+](=O)[O-])cc2cccnc12)NCCC1=CCCCC1	98*	4	2	-15
Brc1ccc2nc(Nc3cccc4ccccc34)nc(-c3ccccc3)c2c1	-228	-5	-11	-4
Cc1ccc(OC(C)(C)C(=O)N2[C@@H](c3ccccc3F)C[C@@H]3NC(=O)CCC[C@H]32)cc1	2	0	-5	-6
COc1ccc(CCNC(=O)Cn2c(=O)c3sccc3n(Cc3cccc([N+](=O)[O-])c3)c2=O)cc1OC	27	3	32*	2
CCN(CC)S(=O)(=O)c1ccc2[nH]c(=O)cc(C(=O)Nc3ccc4c(c3)OCO4)c2c1	60*	-1	16	1
Cc1noc(C)c1CNc1ccc(Cl)cc1	39*	2	6	-11
Oc1cccc2c(-c3ccc(O)c4c(O)cccc34)ccc(O)c12	98*	78*	71*	-54
CC(C)OC(=O)c1cc2c(ccn2-c2ccc(F)cc2)n1CC(=O)NC1CCCCC1	23	0	-5	2
O=C(CNS(=O)(=O)c1cc(C(F)(F)F)ccc1Cl)N1CCCCCC1	15	2	2	-21
Cc1ccc(NC(=O)c2cc3c(s2)-c2ccccc2OC3)c(Cl)c1	28	2	6	5
Cc1c(C(=O)NCc2cccc(Br)c2)oc2c1-c1[nH]ncc1CC2	84*	0	-3	-24

Screens deposited in PubChem BioAssay by Buhrlage Lab, Dana-Farber Cancer Institute and Novartis Institutes for BioMedical Research (Cambridge, Mass).
